Screening results from PubChem BioAssay.
This is one part of a sample in which hits are shown more often than they occur.
Bm FixLJ act = increases Burkholderia fixLJ two-component signaling; B. multivorans fixK-promoter GFP reporter, 18 h; stronger effect = higher value; z-score (concentration not given with the values); 29,000 tested, 0.3% active;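 active = replicate mean overnight rise in green fluorescent reporter signal, 3 or more SD over negative controls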
Of the large screens only hits and unclear results are named; the others gave an inactive call.

CN1CCC(N2CCCC2C(=O)NCc2cccnc2N)CC1 (centres undefined)	none
Cc1ccc(Nc2c(-c3c[nH]c4ccccc34)nc3ccccn23)cc1	Bm FixLJ act 4.6
CCCc1nnc(N2CCC3(CCC(=O)N(CCO)C3)CC2)s1	none
CCCC(=O)Nc1ccc(NC(=O)C(N)Cc2cnc[nH]2)cc1OC (centres undefined)	none
O=C(Cn1ncc2c3ccccc3n(Cc3ccccc3)c2c1=O)NCc1ccccc1	none
COc1ccc(C2=C(N3CCN(c4cc(Cl)ccc4C)CC3)c3ccccc3C2=O)cc1	none
CN(Cc1noc(C2CC2)n1)C(=O)NC1CCCN(Cc2ccccc2F)C1 (centres undefined)	none
Cc1ccc(NC(CNS(=O)(=O)c2ccc(Cl)cc2)c2ccccc2)cc1 (centres undefined)	none
c1ccc(C2CC(c3noc(CCCN4CCOCC4)n3)[C@@H]3CCCN23)cc1 (some centres undefined)	none
O=C(Cn1ncc2c3ccccc3n(Cc3ccccc3)c2c1=O)NCc1cccs1	none
Cc1cc2ncc(C(=O)N3CCCC(OCc4ccccn4)C3)c(=O)n2[nH]1 (centres undefined)	none
CCOc1cc(Br)c(C2C(C(=O)OC)=C(C)NC3=C2C(=O)c2ccccc23)cc1OCC (centres undefined)	none
Cc1nn(C2CCS(=O)(=O)C2)c(C)c1NC(=O)CN1CCCCCC1 (centres undefined)	none
O=C(c1cccc(-c2ncn[nH]2)c1)N1CCc2c([nH]c3ccccc23)C1	none
CCCn1ncc(C(=O)NCc2ccc(C(=O)O)s2)c1C	none
COc1ccc(CNC(=O)Cn2ncc3c4ccccc4n(Cc4cccc(Cl)c4)c3c2=O)cc1	Bm FixLJ act 24
CNC(=O)c1cccc(NCC2(c3ccccc3)CCOCC2)n1	none
Cc1ccc(NC2=C(c3ccc(C(F)(F)F)cc3)C(=O)c3ccccc32)cc1C	Bm FixLJ act 3.3
COC(=O)CN1C(C(=O)c2ccccc2)=C(OC(=O)c2ccc(F)cc2)c2ccccc2S1(=O)=O	none
Cc1csc2nc(COc3cccc(NC(=O)c4ccccc4F)c3)cc(=O)n12	Bm FixLJ act 3
COc1cc(C(c2c(C)[nH][nH]c2=O)c2c(C)[nH][nH]c2=O)ccc1OC(=O)c1ccccc1OC	none
CC(C)(C)c1ccc(C2Sc3ccccc3NC3=C2C(=O)c2ccccc23)cc1 (centres undefined)	Bm FixLJ act 3.5
COc1cccc(NC(CNS(=O)(=O)c2ccc(Cl)cc2)c2ccccc2)c1 (centres undefined)	Bm FixLJ act 4.2
COc1ccccc1NC(=O)c1sc2nc3c(cc2c1N)CCCCCC3	none
COc1ccc(Nc2c3c(nc4ccccc24)CCC3)cc1Cl	none
Cc1ccc(S(=O)(=O)c2nc(-c3ccco3)oc2SCc2ccccc2Cl)cc1	none
CCCN1CC(NCc2cc(=O)c3c(C)ccc(C)c3[nH]2)CC1=O (centres undefined)	none
CCC(C)Sc1oc(-c2ccco2)nc1S(=O)(=O)c1ccc(C)cc1 (centres undefined)	Bm FixLJ act 5.5
Cc1cc(-c2nn(C)c(Cl)c2CN2CCC(C(C)N(C)C)CC2)no1 (centres undefined)	none
COc1cccc(NC(CNS(=O)(=O)c2ccc(C)cc2)c2ccccc2)c1 (centres undefined)	none
O=C(Cn1ncc2c3ccccc3n(Cc3ccc(Cl)cc3)c2c1=O)NCCC1=CCCCC1	Bm FixLJ act 6.4
COCCn1ccnc1C1CCCN(C(=O)c2ccc3c(c2)ncn3C)C1 (centres undefined)	none
CCOC(=O)N1CCC(c2nnc(CN3CCCCC3)n2C)CC1	none
CN1C(C(=O)c2ccccc2)=C(NC(=O)c2ccccc2Br)c2ccccc2S1(=O)=O	Bm FixLJ act 3.6
Nc1c(C(=O)Nc2ccc(Cl)cc2F)sc2nc(-c3cccs3)ccc12	Bm FixLJ act 8.7
CSCCC(NC(C)=O)C(=O)N1CCN(c2cc(C)nc(N)n2)CC1 (centres undefined)	none
COc1ccc(CNC(=O)c2ccc(CNS(=O)(=O)c3ccc(OC)cc3)cc2)cc1	none
Cc1cc(/C=C/c2ccc3cc(N(C)C)ccc3[n+]2C)c(C)n1-c1ccccc1	Bm FixLJ act 4
CCc1csc(CCNC(=O)N2CCCC(C(=O)c3cccs3)C2)n1 (centres undefined)	none
Nc1c(C(=O)Nc2ccc(F)c(F)c2)sc2nc(-c3ccncc3)ccc12	none
CCOc1ccc(-c2nn(-c3ccc(F)cc3)c3c2cnc2ccc(F)cc23)cc1	none
CC(C)c1nc(CN(C)C(=O)CCC2=NNC(=O)CC2)cs1	none
CC(=O)NCC1CCC2(CCN(c3cc(C4CC4)ncn3)CC2)O1 (centres undefined)	none
Cc1ccc2nc(-c3c[nH]c4ccccc34)c(Nc3ccccc3C)n2c1	none
Cc1ccccc1C(=O)Nc1cccc(OCc2cc(=O)n3c(C)csc3n2)c1	none
COc1ccc(OC)c(NC2=C(c3ccccc3)C(=O)c3ccccc32)c1	none
CC1CCC(NC(=O)Cn2ncc3c4ccccc4n(Cc4ccc(Cl)cc4)c3c2=O)CC1 (centres undefined)	none
CCOc1ccccc1NC(=O)N1CCCN(C(=O)c2ccncc2Cl)CC1	none
O=C(Cn1ncc2c3ccccc3n(Cc3ccccc3)c2c1=O)NCCc1ccc(Cl)cc1	none
CCOc1cc(-c2c(-c3ccccc3)ncn2CC2COCCO2)ccc1O (centres undefined)	none
CCOc1cc(C2C(C(=O)OC)=C(C)NC3=C2C(=O)c2ccccc23)c(Br)cc1OC (centres undefined)	none
O=C(c1cccc2c1OCCO2)N1CC(O)C(Cc2cnccn2)C1 (centres undefined)	none
O=C(NCc1nc(-c2ccccc2Cl)no1)C1CC(=O)N(Cc2cccnc2)C1 (centres undefined)	none
COc1ccc(-c2cc3nc(-c4ccccc4)cc(C(F)(F)F)n3n2)cc1	none
Cc1ccc(Nc2c(-c3ccc(Br)o3)nc3ccccn23)cc1	none
Cc1ccc(F)cc1S(=O)(=O)N1CCCn2nc(C(O)CO)cc2C1 (centres undefined)	none
Cc1cccc(NC(=O)CCS(=O)(=O)c2cc(Br)cc3c2N(C(=O)C2CC2)CC3)c1C	none
COc1ccccc1OCC(=O)Nc1c(C(=O)c2ccc(C)cc2)oc2ccccc12	none
CC(C)(C)c1cc(CN2CC3CCC[C@](O)(c4ccccc4)C3C2)[nH]n1 (some centres undefined)	none
Cc1ccc(-c2cc(C(F)(F)F)n3ncc(-c4ccccc4)c3n2)cc1	none
CC(=O)N1CCCC(C(=O)NCCS(=O)(=O)c2ccc(F)cc2)C1 (centres undefined)	none
COc1ccccc1NC(=O)CN1CCCC(CNC(=O)c2ccsc2)C1 (centres undefined)	none
Cc1cc(C)c(Cn2c3ccccc3c3cnn(CC(=O)NCCC4=CCCCC4)c(=O)c32)c(C)c1	none
CC(=O)c1cc(CN2CCn3nc(CNC(=O)C4CCC4)cc3C2)cs1	none
O=C(Cn1ncc2c3ccccc3n(Cc3cccc(Cl)c3)c2c1=O)NCc1cccs1	Bm FixLJ act 11
COc1ccccc1C(=O)Nc1cccc(OCc2cc(=O)n3c(C)csc3n2)c1	none
Cc1ccccc1N1CCN(C(=O)CCC(=O)Nc2nncs2)CC1	none
CCC(=O)N1CCc2cc(Br)cc(S(=O)(=O)CCC(=O)Nc3cccc(C)c3C)c21	Bm FixLJ act 3.4
